Screening results deposited in PubChem by several laboratories.
The list is not random: actives were taken first. Their share in the collection is about 0.41%.
RmlCD inh mix = inhibitors of RmlC and RmlD coupled enzymes; inhibition, % at 5.5 µM; RmlC/RmlD coupled enzyme inhibition, 384-well mixture HTS; AID 1532; hit rate 0.39% among 110,000; in the data active = inhibition above about 30%, passing the limit was not always enough
YopH PTP inh = inhibitors of Yersinia enterocolitica YopH tyrosine phosphatase; AID 898; hit rate 0.16% among 140,000; inhibition, % (no concentration beside the values); fluorescence Ex485/Em525; in the data active = inhibition above about 50%
RmlCD artifact = counter-screen for RmlC/RmlD inhibitors: fluorescence artifact | calls only | shares compounds with RmlCD inh mix | hit rate 96% among 360 | AID 1696 | RmlC/RmlD assay fluorescence artifact counter-screen; call rule not given here;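 note: compound alone with no enzyme and no substrates present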
Active calls of the source: *; i = inactive; · = no result shown; + = active, no number.

SMILES	RmlCD inh mix	YopH PTP inh	RmlCD artifact
CN(C)Cc1c(O)c(Cl)cc2c3c(c(=O)oc12)CCCC3	140*	-36	+
CCOC(=O)CN1C=C(c2ccc3ccccc3n2)C(C[N+](=O)[O-])c2ccccc21 (centres undefined)	47*	-9	+
CCn1c(C)nc2cc(C(=O)N/N=C(\C)c3ccc(OC)cc3O)ccc21	·	·	+
CCOc1cc(C(=S)N2CCOCC2)ccc1OC	2	12	·
CCOC(=O)c1sc(NC(=O)CCCn2nc([N+](=O)[O-])c(Cl)c2C)c(C(=O)OCC)c1C	·	-6	·
O=C(O)CCCNc1cc(N2CCC3(CC2)OCCO3)c2noc3c2c1C(=O)c1ccccc1-3	·	9	·
CNC(=S)N/N=C/c1cc(Br)cc(Br)c1O	·	-22	·
CCOC(=O)CC(=O)CSc1nc(CC)c(C)cc1C#N	·	·	+
O=C(CCC(=O)N1CCN(S(=O)(=O)c2ccc(Cl)cc2)CC1)Nc1cccc(Br)c1	·	-12	·
Cc1onc(-c2c(Cl)cccc2Cl)c1C(=O)NCc1ccccn1	4	-20	·
CC1=C(C(=O)OC(C)(C)C)C(c2cccs2)NC(=O)N1 (centres undefined)	·	-5	·
CN(C(=O)C1CCCO1)c1nnc(-c2ccncc2)s1 (centres undefined)	161*	-23	+
COc1ccc(N2C(=O)[C@@H]3[C@H](C2=O)[C@H]2c4ccccc4C=CN2[C@@H]3C(=O)Nc2ccccc2)cc1	44	5	·
COCCCNC(=O)c1ccc2nc3ccccc3c(=O)n2c1	34*	-44	+
CCOC(=O)C(=O)c1cn(C2OCC(OC(C)=O)C(OC(C)=O)C2OC(C)=O)c2ccccc12 (centres undefined)	·	-20	·
CCOc1ccc2c3c(c(=O)oc2c1OCC)CCCC3	3	-19	·
CCn1c2ccccc2c2cc(/C=N/n3cnnc3)ccc21	5	-41	·
CCC(=O)Nc1c(OC(=O)CC)ccc2c(C)cc(=O)oc12	+	-53	+
COC(=O)c1ccc(NC(CC(C)C)C(=O)OC)c([N+](=O)[O-])c1 (centres undefined)	·	-5	·
O=c1oc2c(CN3CCCCC3)c(O)ccc2c2c1CCCC2	96*	-24	+
CCNc1nc(NC(C)C)nc(N(n2cnnc2)S(=O)(=O)c2ccc(C)cc2)n1	·	-22	·
COc1ccccc1-c1coc2c(CN3CCN(CCO)CC3)c(O)ccc2c1=O	40*	3	+
COCCCn1c(=O)/c(=C\c2ccc(OC(F)F)c(OC)c2)s/c1=C(/C#N)C(=O)NCCOC	·	·	i
CCOC(=O)c1cc2cc3ccccc3cc2[nH]1	125*	-26	+
CCOC(=O)CC(=O)CSc1nc2c(c(C)c1C#N)CCC2	·	-25	·
SMILES	RmlCD inh mix	YopH PTP inh	RmlCD artifact
COCC(=O)N(C)c1nnc(-c2ccccn2)s1	111*	-22	+
Cc1cnc(-c2nnc(N(C)C(=O)C3CCOC3)s2)cn1 (centres undefined)	·	-15	·
COc1ccc(OC)c(NC(=O)CN2C(=O)c3ccccc3S2(=O)=O)c1	6	-30	·
CN(C)c1ccc(-c2noc(C3CCN(S(=O)(=O)c4cccc(Cl)c4)CC3)n2)cc1	6	-32	·
CCCn1cnc2c1c(=O)n(CCCCC(C)=O)c(=O)n2C	-61	·	·
Cc1cc(C)n(-c2ccc(C(=O)OCC(=O)NCc3ccc(F)cc3)cc2)n1	·	-19	·
COc1ccccc1/C=C(/CC(=O)NCc1ccc2c(c1)OCO2)c1nc2ccccc2s1	·	-5	·
Cc1cccc(C(C)C)c1NC(=O)C1CN(S(=O)(=O)c2ccccc2)CCN1S(=O)(=O)c1ccccc1 (centres undefined)	·	-5	·
c1ccc(COc2ccc(OCCN3CCCCC3)cc2)cc1	·	-28	·
COc1ccc(CCNC(=O)CN2C(=O)c3ccccc3S2(=O)=O)cc1OC	-10	-2	·
COC(=O)Cc1c(C)c2ccc(O)c(CN3CCCC(C)C3)c2oc1=O (centres undefined)	96*	-13	+
O=C(Nc1cccc(-c2cn3cccnc3n2)c1)c1ccco1	33	-58	·
CCOc1cc(N2CCOCC2)c(OCC)cc1NC(C)C(=O)N1CCC(C)CC1 (centres undefined)	·	-3	·
CC(=O)[C@@H]1[C@@H]2C(=O)N(Cc3ccccc3)C(=O)[C@@H]2C2c3ccccc3C=CN21 (some centres undefined)	8	35	·
O=c1cc(-c2ccccc2)c2ccc(O)c(CN3CCCCC3)c2o1	4	-22	·
O=C(Nc1nnc(SCc2ccc(F)cc2)s1)C1CC(=O)N(Cc2ccccc2)C1 (centres undefined)	·	-29	·
COc1ccc(C(=O)OC2CCN(C)CC2)cc1	-11	3	·
CCc1ccc(-c2cc(C(F)(F)F)n3nc(C(=O)Nc4c(C)nn(Cc5ccccc5C)c4C)cc3n2)s1	-27	-4	·
COC(=O)C1=C(C(=O)OC)[N+]2=C3N(C(=O)NC2(C)C)[C@H](CO)C[C@@]32c3ccccc3N(Cc3ccccc3)[C@@H]12	-10	·	·
CCc1cc(=O)oc2cc(C)c(CN3CCCC(C)C3)c(O)c12 (centres undefined)	6	14	·
COCC(C)OC(=O)c1c(N)n(Cc2ccco2)c2nc3ccccc3nc12 (centres undefined)	56*	-46	+
CCCc1cc(NCC2CCCO2)n2c(nc3ccccc32)c1C#N (centres undefined)	102*	-10	+
C1CCc2nc3c(nc2C1)CCCC3	-15	·	·
CCCn1c(-c2cccs2)nc2nc3ccccc3nc21	81*	-10	+
COc1ccc(-c2nnc(NC(=O)C3CCCO3)s2)cc1 (centres undefined)	-8	-147	·
SMILES	RmlCD inh mix	YopH PTP inh	RmlCD artifact
COc1ccc(-c2cc(=NC(CC(C)C)C(=O)O)c3cc(C)ccc3o2)cc1 (centres undefined)	·	-10	·
CC1(C)Cc2ccccc2-c2nc(NCCO)n(-c3ccccc3)c(=O)c21	51*	-21	+
O=C(CCCn1c(=O)[nH]c2ccsc2c1=O)N1CCN(c2ccccn2)CC1	70*	6	i
Nc1ccc2nc(-c3ccc(N)c(Cl)c3)[nH]c2c1	40*	43	+
CC(C)OC(=O)c1cc2ccccc2[nH]1	-10	-16	·
Cc1c(C)c2cc(Cl)c(O)c(CN(C)C)c2oc1=O	63*	-20	+
CN(C(=O)COC(=O)c1cc(NS(=O)(=O)c2cc([N+](=O)[O-])ccc2Cl)ccc1O)C1CCCCC1	·	-12	·
CC(Oc1ccc2oc(-c3ccccc3)c(C(=O)O)c2c1)C(=O)O (centres undefined)	58*	-28	+
Cc1ccccc1NC(=S)N(C)Cc1cn(C)c2ccccc12	·	-36	·
Cc1cccn2c(=O)c3cc(C#N)c(=N)n(Cc4ccncc4)c3nc12	·	-34	·
COc1ccc(C2OC34CCCCC3C(C#N)(C#N)C2(C#N)C(=N)O4)cc1 (centres undefined)	64*	-12	+
O=C(NCc1ccco1)c1ccc2nc3sc4c(c3c(=O)n2c1)CCCC4	46*	-46	+
CSc1ccc(-c2c(C#N)c(N)nc3c2CCCC3)cc1	33*	-49	+
Cc1c(O)c(CN2CCCCC2)cc2c3c(c(=O)oc12)CCC3	91*	-4	+
CCC1OC23CCCCC2C(C#N)(C(=N)O3)C1(C#N)C#N (centres undefined)	-4	-5	·
